Experimental data as given in PubChem BioAssay AID434989 (The Scripps Research Institute Molecular Screening Center, 2010).
In all, about 330,000 compounds went through this assay and about 1,400 (0.42%) were called active.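 Rule for the calls: active = inhibition above its plate's threshold, mean inhibition of all tested compounds on the plate plus 3 SD (cut at about 37% in these data); inactive = the rest.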 Many of the other results were omitted from the sample, so actives are more common in it than they were.

The molecules below were run against Orexin/Hypocretin receptor type 1 (Homo sapiens) (UniProt O43613) (assay: blockers of orexin-A calcium signaling via HCRTR1 – fluorescence, CHO/OX1R cells, Fluo-8 calcium, primary screen (AID 434989;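 note: 0% = orexin A challenge wells and 100% = SB-334867-A antagonist wells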)). Conditions: Fluo-8 calcium fluorescence, at 5 µM, stronger effect = higher value.
Chain of Orexin/Hypocretin receptor type 1 (Homo sapiens) (O43613 whole entry, looked up): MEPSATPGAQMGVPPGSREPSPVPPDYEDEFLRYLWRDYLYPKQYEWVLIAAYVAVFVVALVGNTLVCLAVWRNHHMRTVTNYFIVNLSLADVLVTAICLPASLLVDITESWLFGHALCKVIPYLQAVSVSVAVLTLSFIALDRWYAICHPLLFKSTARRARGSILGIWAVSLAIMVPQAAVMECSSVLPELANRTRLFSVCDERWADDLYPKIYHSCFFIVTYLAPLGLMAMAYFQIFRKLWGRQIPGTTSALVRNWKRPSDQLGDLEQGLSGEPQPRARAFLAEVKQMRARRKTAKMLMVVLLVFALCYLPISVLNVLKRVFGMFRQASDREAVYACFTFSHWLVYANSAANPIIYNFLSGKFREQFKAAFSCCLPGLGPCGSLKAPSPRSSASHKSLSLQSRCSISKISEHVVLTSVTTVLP

Row | SMILES | inhibition
1 | CC(C(=O)Nc1ccc(Cl)cc1Cl)N1CC=C(c2ccccc2)CC1 (stereo not given) | 50% (active)
2 | CN1CCN(C(=S)SCC(=O)Nc2ccc(Cl)cc2C(=O)c2ccccc2)CC1 | -28.1% (inactive)
3 | Nc1ccc([N+](=O)[O-])cc1 | -2.36% (inactive)
4 | O=C(N/N=C/c1c(O)n(C2CC2)c(=S)[nH]c1=O)c1ccccc1 | -22.4% (inactive)
5 | Cc1ccc(C(C)C)c(OCC(=O)N2CCN(CC(=O)N3CCOCC3)CC2)c1 | 4.64% (inactive)
6 | COc1cc2nc(N3CCN(C(=O)[C@@H]4CCCO4)CC3)nc(N)c2cc1OC | 2.61% (inactive)
7 | Cc1ccc(CN2CCCC(C(=O)c3ccc4c(c3)OCO4)C2)cc1C (stereo not given) | -21.1% (inactive)
8 | CC1=C(C(=O)Nc2ccccc2)SCCO1 | -6.61% (inactive)
9 | O=C1C2(Cl)C3(Cl)C4(Cl)C(Cl)(Cl)C5(Cl)C3(Cl)C1(Cl)C5(Cl)C24Cl (stereo not given) | 72.3% (active)
10 | Cc1ccc(Cn2nnnc2CN2CCC(n3nnc4ccccc43)CC2)cc1 | -21.8% (inactive)
